# Results: PubChem BioAssay (NCATS)
# Inconclusive results are not listed. The source made the active and inactive calls. Unless noted, the call rests on the fitted dose curve; in most records, active means well fitted cell-killing curve with a large enough effect; inconclusive means small, poorly fitted or top-dose-only effect, or effect the other way; inactive means no such curve, though single readings can be large or run the other way.
# How the values were obtained:
# [1] = Quantitative High-Throughput drug screen in 47 multiple myeloma cell lines against the NCATS MIPE library collection: KMS11_JCRBsus cell viability assay (AID 1919873); further: nearly all actives have a fitted effect of over 50% in size; further: potency means the concentration at half of the fitted maximal effect
# Outline: (§1)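 Readout: median RLU from CellTiter-Glo after 5 min at room temperature. Preceding step was 48 h drug treatment of 500 cells/well at 37 °C, 5% CO2, with DMSO-only and media-only control wells.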
# [2] = Quantitative High-Throughput drug screen in 47 multiple myeloma cell lines against the NCATS MIPE library collection: KMS28BM_JCRB cell viability assay (AID 1919874); further: nearly all actives have a fitted effect of over 35% in size; further: potency means the concentration at half of the fitted maximal effect
# Outline: as §1
# [3] = qHTS drug screen for cell cycle checkpoint inhibitors in PARPi-resistant BRCA-mutant ovarian cancer cell lines. (AID 1963452; calls by dose curve); settings: PEO1/OlaR viability, CellTiter-Glo luminescence, 96 h, stronger effect = lower value
# Outline: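 PEO1, PEO4 and PEO1/OlaR ovarian cancer cells, 600 per well, exposed 96 h at 37C to a dilution series. Viability read by CellTiter-Glo luminescence, normalized to DMSO and empty wells; activity summarized as Z-AUC.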
# [4] = measured here: PEO1 parental Z-AUC
compound,measurement,setting,value
COc1ccc2c(c1)[C@]13CCCCC1C(C2)N(C)CC3 (some centres undefined),Potency,[1],inactive
N#C[C@H](O[C@@H]1O[C@H](CO[C@@H]2O[C@H](CO)[C@H](O)[C@H](O)[C@H]2O)[C@H](O)[C@H](O)[C@H]1O)c1ccccc1,Potency,[1],7.43 µM (active)
same,Potency,[2],18.7 µM (active)
CC(C)(C)[C@]1(O)C[C@@H]2OC(=O)C[C@@]23C(=O)O[C@@H]2OC(=O)[C@H](O)C213 (some centres undefined),Potency,[1],inactive
same,Potency,[2],inactive
CCN(CC)C(=O)c1ccc(C2=CC3(CCNCC3)Oc3cccc(O)c32)cc1,Potency,[1],inactive
same,Potency,[2],inactive
same,Z-AUC,[3],-0.151 (inactive)
same,Z-AUC,[3]; [4],0.834
same,Z-AUC,[3]; measured here: PEO4 Z-AUC,0.745
CCC(=O)OC1CCC2C3CCC4=CC(=O)CC[C@@]4(C)C3CC[C@]12C (some centres undefined),Potency,[1],inactive
same,Potency,[2],inactive
C=C[C@@H]1CN2CCC1C[C@@H]2[C@@H](O)c1ccnc2ccccc12 (some centres undefined),Potency,[1],20.9 µM (active)
same,Potency,[2],23.5 µM (active)
CC(=O)N(C)c1cccc(-c2ccnc3c(C(=O)c4cccs4)cnn23)c1,Potency,[1],18.7 µM (active)
same,Potency,[2],inactive
CC(C)(O)C=CC(=O)[C@](C)(O)[C@H]1[C@H](O)C[C@]2(C)[C@@H]3CC=C4[C@@H](C=C(O)C(=O)C4(C)C)[C@]3(C)C(=O)C[C@@]12C,Potency,[1],0.118 µM (active)
same,Potency,[2],0.166 µM (active)
Cc1nc(-c2ccc(-c3ccc(C(=O)N4CCc5cc6c(cc54)C4(CCN(C)CC4)CO6)cc3)c(C)c2)no1,Potency,[1],inactive
same,Potency,[2],inactive
CC(=Cc1csc(C)n1)[C@@H]1C[C@H]2O[C@]2(C)CCC[C@H](C)[C@@H](O)[C@@H](C)C(=O)C(C)(C)[C@@H](O)CC(=O)O1,Potency,[1],inactive
same,Potency,[2],inactive
COc1ccc(CC2NCCc3cc(OC)c(OC)cc32)cc1OC (centres undefined),Potency,[1],inactive
same,Potency,[2],inactive
Cc1c(C(=O)Nc2cccc(C(F)(F)F)c2)cc(-c2ccccc2)n1CCCN1CCOCC1,Potency,[1],23.5 µM (active)
same,Potency,[2],5.9 µM (active)
same,Z-AUC,[3],-1.03 (inactive)
same,Z-AUC,[3]; [4],-0.727
same,Z-AUC,[3]; measured here: PEO4 Z-AUC,-1.05
C[C@@H]1[C@H](O)[C@@H](C)C=CC=CCCC=CC=CC=CC=C[C@H](O[C@H]2O[C@@H](C)[C@H](O)[C@@H](N)[C@@H]2O)CC2O[C@](O)(C[C@@H](O)[C@H](O)CC[C@@H](O)C[C@@H](O)C[C@@H](O)CC(=O)O[C@H]1C)C[C@H](O)[C@H]2C(=O)O,Potency,[1],inactive
same,Potency,[2],inactive
Cc1c(C(=O)c2cccc3ccccc23)c2cccc3c2n1[C@H](CN1CCOCC1)CO3,Potency,[1],23.5 µM (active)
same,Potency,[2],23.5 µM (active)
CC=C(C)C(=O)O[C@H]1C(C)=C2[C@@H]3OC(=O)[C@@](C)(O)[C@@]3(O)[C@@H](OC(=O)CCC)C[C@](C)(OC(C)=O)[C@@H]2[C@@H]1OC(=O)CCCCCCC,Potency,[1],0.0332 µM (active)
same,Potency,[2],0.166 µM (active)
COc1cccc2c1[C@]13CCN(CC4CC4)[C@H](C2)[C@]1(OC)CCC(=O)C3,Potency,[1],inactive
same,Potency,[2],inactive
CC(=O)O[C@@]12CO[C@H]1C[C@H](O)[C@@]1(C)C(=O)[C@H](O)C3=C(C)[C@@H](O)C[C@@](O)([C@@H](OC(=O)c4ccccc4)[C@@H]21)C3(C)C,Potency,[1],2.35 µM (active)
C=CCON=C(C[C@H]1O[C@@H]2O[C@]3(C)CC[C@@H]4[C@H](C)CC[C@@H]([C@H]1C)[C@@]24OO3)[C@H]1O[C@@H]2O[C@]3(C)CC[C@H]4[C@H](C)CC[C@@H]([C@@H]1C)[C@@]24OO3,Potency,[1],0.187 µM (active)
same,Potency,[2],0.332 µM (active)
C[C@@H]1CC[C@@]2(OC1)O[C@H]1C[C@H]3[C@@H]4CC=C5C[C@@H](O[C@@H]6O[C@H](CO)[C@@H](O[C@@H]7O[C@@H](C)[C@H](O)[C@@H](O)[C@@H]7O)[C@H](O)[C@@H]6O[C@@H]6O[C@@H](C)[C@H](O)[C@@H](O)[C@@H]6O)CC[C@]5(C)[C@@H]4CC[C@]3(C)[C@@H]1[C@H]2C,Potency,[1],2.35 µM (active)
same,Potency,[2],2.96 µM (active)
COc1ccc2c(c1)CN(C)CC2c1ccc(Cl)c(Cl)c1 (centres undefined),Potency,[1],14.8 µM (active)
COC[C@H]1OC(=O)c2coc3c2[C@@]1(C)C1=C(C3=O)[C@@H]2CC[C@H](O)[C@@]2(C)C[C@@H]1OC(C)=O,Potency,[1],1.66 µM (active)
same,Potency,[2],9.35 µM (active)
C[C@]12CC[C@H](O)CC1=CC[C@H]1[C@H]3CCC(=O)[C@@]3(C)CC[C@@H]12,Potency,[1],23.5 µM (active)
Oc1ccc2c3c1O[C@H]1c4[nH]c5c(c4C[C@@]4(O)[C@@H](C2)N(CC2CC2)CC[C@]314)C[C@@]1(O)[C@H]2Cc3ccc(O)c4c3[C@@]1(CCN2CC1CC1)[C@H]5O4,Potency,[1],inactive
same,Potency,[2],inactive
COc1ccc(N(C(=O)Oc2c(C)cccc2C)c2ccnc(Nc3ccc(N4CCN(C)CC4)cc3)n2)c(OC)c1,Potency,[1],9.35 µM (active)
same,Potency,[2],7.43 µM (active)
same,Z-AUC,[3],-0.241 (inactive)
same,Z-AUC,[3]; [4],0.364
same,Z-AUC,[3]; measured here: PEO4 Z-AUC,0.481
CC=C(C)C(=O)N[C@@H](c1ccccc1)[C@@H](O)C(=O)O[C@H]1C[C@@]2(O)[C@@H](OC(=O)c3ccccc3)[C@@H]3[C@]4(OC(C)=O)CO[C@@H]4C[C@H](O)[C@@]3(C)C(=O)[C@H](OC(C)=O)C(=C1C)C2(C)C,Potency,[1],inactive
